Results filed as inconclusive are left out. The source made the active and inactive calls. The calls were made as follows, unless noted: active = hit-call score of the fitted dose curve at least 0.9, where 1 is the maximum; inactive = score below 0.9.
Assays:
[1] = CCTE_Mundy_HCI_Cortical_NOG_NeuriteCount: CCTE's Neurite Outgrowth Assay in rat cortical cells for Neurite Count, Mundy Lab (AID 2284212);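 also: cells fixed about two days after chemical exposure began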
Procedure, shortened: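 Rat cortical primary cells; compound added 2 h post-plating, 1/10 dilution of working solution. Anti-betaIII-tubulin/AF488 ICC; ArrayScan neurite count vs DMSO.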

[2] = CCTE_Mundy_HCI_Cortical_NOG_NeuriteLength: CCTE's Neurite Outgrowth Assay in rat cortical cells for Neurite Length, Mundy Lab (AID 2284213);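 as to AC50: neurites imaged about 48 to 50 h after chemical exposure began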
Procedure, shortened: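 First, rat primary cortical cells were plated and, 2 h later, given test chemical as a 1/10 dilution. Finally, βIII-tubulin immunostaining enabled automated imaging of neurite length.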

[3] = CCTE_Mundy_HCI_Cortical_Synap_Neur_Matur_NeuriteLength: CCTE's Synaptogenesis and Neurite Maturation Assay in rat cortical cells for Neurite Length, Mundy Lab (AID 2284214)
Procedure, shortened: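 Cultures of rat primary cortical cells received chemical at DIV 7 and were fixed at DIV 12, after glial arrest with AraC at DIV 5. Neurite length was measured by automated imaging of MAP2 immunofluorescence.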

[4] = CCTE_Mundy_HCI_Cortical_Synap_Neur_Matur_NeuriteSpotCountPerNeuron: CCTE's Synaptogenesis and Neurite Maturation Assay in rat cortical cells for Neurite Spot Count per Neuron Count, Mundy Lab (AID 2284215)
Procedure, shortened: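 Developing rat cortical neurons, with glia suppressed by AraC, are exposed to chemicals from DIV 7 to DIV 12. Automated fluorescence imaging of MAP2-labelled neurites and synaptophysin puncta yields a count per neuron, normalised against DMSO wells.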

[5] = CCTE_Mundy_HCI_Cortical_Synap_Neur_Matur_SynapseCount: CCTE's Synaptogenesis and Neurite Maturation Assay in rat cortical cells for Synapse Count, Mundy Lab (AID 2284218)
Procedure, shortened: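 Cells were plated, allowed 2 hr to attach, treated with AraC at DIV 5, then exposed to chemicals from DIV 7 until DIV 12. After fixation and MAP2/synaptophysin immunolabelling, synapses per neuron were quantified by automated imaging against DMSO.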

[6] = CCTE_Mundy_HCI_Cortical_Synap_Neur_Matur_NeuriteCount: CCTE's Synaptogenesis and Neurite Maturation Assay in rat cortical cells for Neurite Count, Mundy Lab (AID 2284222)
Procedure, shortened: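 In this multiplexed morphology readout, rat primary cortical neurons are fixed at DIV 12 following dosing at DIV 7 and stained for MAP2, synaptophysin and nuclei. High-content image analysis yields neurite count.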

[7] = CCTE_Mundy_HCI_Cortical_Synap_Neur_Matur_CellBodySpotCount: CCTE's Synaptogenesis and Neurite Maturation Assay in rat cortical cells for Cell Body Spot Count, Mundy Lab (AID 2284223)
Procedure, shortened: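 Chemicals were applied to AraC-treated rat primary cortical cells at DIV 7 and measured at DIV 12. Fixed cells were labelled for MAP2, synaptophysin and nuclei, and high-content imaging gave cell body synaptophysin spot counts per neuron relative to DMSO.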

[8] = CCTE_Mundy_HCI_hNP1_Pro_ResponderAvgInten: CCTE's Proliferation Assay in human neuroprogenitor cells, Mundy Lab (AID 2284224; active = hit-call score of the fitted dose curve at least 0.9, where 1 is the maximum;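 also: human neural progenitor cells hNP1 derived from WA09 embryonic stem cells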)
Procedure, shortened: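 Proliferation read as average intensity of BrdU-positive cells, imaged at 26.25 h post-dosing: chemical exposure started after 40–44 h culture, BrdU during final 4 h, paraformaldehyde fixation. Positive-direction fit relative to DMSO.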

[9] = UKN4_HCS_LUHMES_cell_viability: Viability Assessment in the University of Konstanz (UKN) Leist Lab Neurite Outgrowth Assay in human LUHMES cells (UKN4) (AID 2284232)
Procedure, shortened: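 Cells switched to differentiation medium at day 0, replated on day 2 in medium lacking cAMP and GDNF, and compound-treated once attached. Live staining began 23.5 h later, imaging followed at 24 h.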

[10] = CCTE_Mundy_HCI_Cortical_NOG_BPCount: CCTE's Neurite Outgrowth Assay in rat cortical cells for Branch Point Count, Mundy Lab (AID 2284237)
Procedure, shortened: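 Measured 50.33 h after dosing, this morphology endpoint uses rat primary cortical cultures labelled for betaIII-tubulin. Branch points are quantified by high-content imaging, with DMSO as negative control and baseline.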

[11] = CCTE_Mundy_HCI_hNP1_Casp3_7: CCTE's Caspase-Glo 3/7 Assay in human neuroprogenitor cells for Apoptosis, Mundy Lab (AID 2284240)
Procedure, shortened: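 Luminescent caspase-3/7 readout, 26.5 h post-dose, in human neural progenitor cells from WA09 embryonic stem cells. Cells grew 40–44 h at 37 °C, 5% CO2 before chemical addition. Activity analysed as signal increase over DMSO baseline.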

[12] = CCTE_Mundy_HCI_hNP1_CellTiter: CCTE's Cell Titer-Glo 2 Assay in human neuroprogenitor cells for Viability, Mundy Lab (AID 2284241; active = hit-call score of the fitted dose curve at least 0.9, where 1 is the maximum;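 as to AC50: a hit is a drop in ATP luminescence versus DMSO meaning reduced viability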)
Procedure, shortened: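 Viability read as luminescent ATP content (CellTiter-Glo, 30 min room temperature) twenty-four hours after dosing, relative to DMSO. Cells: WA09-derived hNP1 neuroprogenitors on poly-L-ornithine/laminin, plated 40 to 44 hours before chemical.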

[13] = TAMU_PeakParms_SingleDonor1434_Chronotropy: Texas A&M University (TAMU) 1.5-hr Human Induced Pluripotent Stem Cell (iPSC)-derived Cardiomyocytes Calcium (Ca+2) Flux Assay for Cardiotoxicity: Chronotropy (changes in peak frequency) (AID 2284217); conditions: actives raise or lower the signal
Procedure, shortened: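 Using fluorescent Ca2+ flux, average beats per second are measured in human iPSC-derived cardiomyocytes treated 90 min (0.5% DMSO vehicle, 0.2–100 uM). Non-beating data points are removed; activity is modeled in both directions relative to DMSO controls.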

[14] = TAMU_PeakParms_SingleDonor1434_QT: Texas A&M University (TAMU) 1.5-hr Human Induced Pluripotent Stem Cell (iPSC)-derived Cardiomyocytes Calcium (Ca+2) Flux Assay for Cardiotoxicity: QT (decay-rise ratio) (AID 2284235; active = hit-call score of the fitted dose curve at least 0.9, where 1 is the maximum)
Procedure, shortened: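 Decay/rise ratio of calcium-flux fluorescence scored after 90 min exposure (37C) of donor 1434 iPSC cardiomyocytes to 0.2–100 uM (0.5% DMSO). Beat-cessation and severe-notch points removed; POD is EC05, a 5% rise over DMSO.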

[15] = TAMU_HCS_1.5hr_SingleDonor1434_Cytotoxicity: Cytotoxicity Assessment using High-content Screening (HCS) Fluorescent Imaging for the Texas A&M University (TAMU) 1.5-hr Human Induced Pluripotent Stem Cell (iPSC)-derived Cardiotoxicity Assay (AID 2284234; active = hit-call score of the fitted dose curve at least 0.9, where 1 is the maximum)
Procedure, shortened: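 Nuclear counts from Hoechst 33342 imaging define cytotoxicity here, with EC10 (10% cell-count loss relative to DMSO) as point of departure. iPSC cardiomyocytes received 0.2-100 uM test chemical in 0.5% DMSO for 1.5 h at 37 C.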

[16] = CCTE_Mundy_HCI_hN2_NOG_NeuriteCount: CCTE's Neurite Outgrowth Assay in human hN2 cells for Neurite Count, Mundy Lab (AID 2284219; active = hit-call score of the fitted dose curve at least 0.9, where 1 is the maximum)
Procedure, shortened: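 In this morphology assay, hNP1-derived neurons received test chemical 2 h post-plating and were fixed two days later in warm paraformaldehyde/sucrose containing Hoechst 33342. Neurites, labelled by rabbit anti-βIII-tubulin (1:800) and Alexa Fluor-488 (1:500), were counted automatically.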

[17] = CCTE_Mundy_HCI_hN2_NOG_NeuriteLength: CCTE's Neurite Outgrowth Assay in human hN2 cells for Neurite Length, Mundy Lab (AID 2284220; active = hit-call score of the fitted dose curve at least 0.9, where 1 is the maximum)
Procedure, shortened: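 Read-out is neurite length from high-content imaging of βIII-tubulin/Alexa Fluor-488-labelled neurons, referenced to DMSO controls.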

[18] = CCTE_Mundy_HCI_hN2_NOG_NeuronCount: CCTE's Neurite Outgrowth Assay in human hN2 cells for Neuron Count, Mundy Lab (AID 2284221; active = hit-call score of the fitted dose curve at least 0.9, where 1 is the maximum)
Procedure, shortened: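 Read-out is the number of betaIII-tubulin-positive neurons imaged by automated high-content analysis, with DMSO as negative control.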

[19] = UKN2_HCS_IMR90_cell_viability: Viability Assessment in the University of Konstanz (UKN) Leist Lab Neural Crest Cell Migration Assay in human induced IMR90 Pluripotent Stem Cells (UKN2) (AID 2284233);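 also: cells exposed to compound for 24 h after a 24 h migration phase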
Procedure, shortened: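 Viability read as calcein-AM fluorescence by high-content imaging, Hoechst co-stain, 30 min. Human iPSC (IMR90) neural crest cells had migrated 24 h into stopper-defined gaps before 24 h chemical exposure. Fitted bidirectionally relative to DMSO.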

[20] = CCTE_Mundy_HCI_Cortical_Synap_Neur_Matur_NeuronCount: CCTE's Synaptogenesis and Neurite Maturation Assay in rat cortical cells for Neuron Count, Mundy Lab (AID 2284242; active = hit-call score of the fitted dose curve at least 0.9, where 1 is the maximum;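 as to AC50: neuron number from Hoechst nuclei and MAP2 staining by high-content imaging; hits reduce neuron count versus DMSO baseline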)
Procedure, shortened: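 Cortical cells from rat are plated, treated with AraC at DIV 5, and exposed to test chemicals with a media change at DIV 7. At DIV 12 they are fixed and immunostained (MAP2, synaptophysin), and imaged neuron counts are compared against DMSO controls.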

Measured: AC50

OCC(O)CO
not listed: [13] | [14] | [15] | [16] | [17] | [18] | [19] | [20]
inactive: all other assays above

CCc1nc(N)nc(N)c1-c1ccc(Cl)cc1
inactive: [13] | [14]

Nc1nc(=S)c2[nH]cnc2[nH]1
active: [13] 89.6 µM

O=C(O)CC(O)(CC(=O)O)C(=O)O
inactive: [13] | [15] | [14]

Cc1occc(=O)c1O
inactive: [13] | [15] | [14]

COC(=O)[C@H]1[C@H]2C[C@@H]3c4[nH]c5cc(OC)ccc5c4CCN3C[C@H]2C[C@@H](OC(=O)c2cc(OC)c(OC)c(OC)c2)[C@@H]1OC
inactive: [13] | [15] | [14]

CN(C)CCCN1c2ccccc2Sc2ccc(Cl)cc21
inactive: [7] | [8]
active: [2] 10.7 µM | [3] 12.8 µM | [4] 11.8 µM | [5] 11.8 µM | [16] 11 µM | [17] 14.3 µM | [18] 9.61 µM | [6] 21.1 µM | [19] 14.3 µM | [11] 11.6 µM | [12] 24.7 µM | [20] 13.7 µM

CC(=O)CC(c1ccccc1)c1c(O)c2ccccc2oc1=O (stereo unspecified)
inactive: [1] | [2] | [3] | [4] | [5] | [6] | [7] | [8] | [10] | [11] | [20]

O=C1NC(=O)C(c2ccccc2)(c2ccccc2)N1
not listed: [1] | [6] | [8] | [10] | [12] | [13] | [14] | [15]
inactive: all other assays above
